From the supplement of paper PMC3334620
The full ranking holds about 33,000 sequences; the median of “E-score (-0.5 to 0.5)” is about -0.056, and the highest 2% start at about 0.38. The full list was thinned out, with the highest values kept by preference.

What follows are sequences tested against Stb4 (UniProt P50104) (assay: PBM E-score (8-mer binding enrichment) (E-score (-0.5 to 0.5)); higher = stronger / more preferred TF binding). Settings: protein concentration: 200 nM; construct: GST-DNA-binding domain.
Chain of UniProt P50104 (P50104 whole entry, the tested form may be a part): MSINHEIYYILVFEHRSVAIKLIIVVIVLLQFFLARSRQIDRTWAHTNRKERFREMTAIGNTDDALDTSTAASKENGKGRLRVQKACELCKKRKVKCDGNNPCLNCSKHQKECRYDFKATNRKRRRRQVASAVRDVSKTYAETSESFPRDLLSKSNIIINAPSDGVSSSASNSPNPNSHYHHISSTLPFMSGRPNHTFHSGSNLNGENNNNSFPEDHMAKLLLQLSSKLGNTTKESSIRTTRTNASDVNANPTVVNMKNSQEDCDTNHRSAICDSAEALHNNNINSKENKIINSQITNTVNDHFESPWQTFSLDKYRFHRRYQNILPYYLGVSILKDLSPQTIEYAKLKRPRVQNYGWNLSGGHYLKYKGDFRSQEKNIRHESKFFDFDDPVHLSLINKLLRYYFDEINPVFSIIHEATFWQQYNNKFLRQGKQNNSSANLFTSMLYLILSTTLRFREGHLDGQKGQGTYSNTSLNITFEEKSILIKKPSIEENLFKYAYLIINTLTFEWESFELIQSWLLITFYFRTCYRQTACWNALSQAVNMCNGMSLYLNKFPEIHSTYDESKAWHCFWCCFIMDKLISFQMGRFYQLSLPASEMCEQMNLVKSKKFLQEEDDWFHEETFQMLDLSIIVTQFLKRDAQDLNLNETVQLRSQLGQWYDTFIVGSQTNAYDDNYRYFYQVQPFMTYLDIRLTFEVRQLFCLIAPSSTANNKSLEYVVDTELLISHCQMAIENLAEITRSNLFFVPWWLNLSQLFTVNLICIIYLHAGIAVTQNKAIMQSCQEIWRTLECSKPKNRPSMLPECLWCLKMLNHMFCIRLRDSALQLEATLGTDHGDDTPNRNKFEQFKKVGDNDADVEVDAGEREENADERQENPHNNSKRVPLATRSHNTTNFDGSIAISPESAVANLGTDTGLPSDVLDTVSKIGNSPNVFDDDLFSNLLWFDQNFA
Description: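 Universal 'all 10-mer' protein binding microarrays (Agilent AMADID 015681) probed with GST-tagged S. cerevisiae TFs (full-length or DBD) made by in vitro transcription/translation (PURExpress), about 100-200 nM. Bound TF was detected with fluorescent anti-GST. Each ungapped 8-mer (which stands for itself and its reverse complement) is scored by the PBM enrichment score (E-score), a modified Wilcoxon-Mann-Whitney statistic from -0.5 to +0.5, computed with the Universal PBM Analysis Suite. Scale: above 0.35 generally sequence-specific binding.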

Sequence | PBM E-score
CCAAGTCC | -0.104
AGATTCCT | -0.216
CACCCAAA | -0.0471
AATGCCGT | 0.277
CCGAGAGA | 0.373
GTGCGTCA | -0.101
AAGTTCGC | -0.187
ACTCCCGA | 0.411
CAATCGGA | 0.374
CATATCCA | -0.178
ATTCTTTC | -0.0171
CGGAACGC | 0.407
AATCCGTA | 0.12
GTGACCAA | -0.203
TACTCAAA | -0.108
CTGAAACA | 0.0153
CCGGAACC | 0.41
ATTCCGGG | 0.353
CCCTCGTA | -0.114
GAGATCTA | -0.103
GAGTCGGA | 0.387
AGCCGAAC | 0.411
ACTTCGAA | -0.167
CCCGGGAC | 0.387
AATTTCGG | 0.393

Sequence | PBM E-score
ACTAAGCG | -0.0604
CCGAAGAC | 0.374
GACCCGAA | 0.428
GATTGACC | 0.0279
ATACCGAT | 0.285
ACCGCGTG | 0.053
CTAAAATC | -0.12
AGACACTA | 0.00615
CCCCGGAA | 0.27
CCGCTCGA | 0.11
AGCCCCAC | -0.0851
CGGGCCGC | 0.309
CATGCCAA | -0.257
ACTGATCT | -0.0326
GACGAGGC | -0.0506
AACTTCCG | 0.451
AAAAGGAG | -0.0435
CGCCGGAA | 0.392
CCGAGCTA | 0.424
GAACGTCA | -0.175
AGTCGCAT | -0.137
CCATTGAC | -0.243
AAGACTGA | -0.25
ACCTCGGG | 0.421
TCTAAAAA | 0.0389

Sequence | PBM E-score
CGAACCGA | 0.397
AACGAGAT | 0.0091
CTTAGAAC | -0.0637
AAGCCTAA | -0.0457
TATCCCCA | -0.185
AGGAGAAC | -0.179
ACTCATTG | -0.0916
AAGGTACG | -0.0106
GTCCCGCA | 0.213
GATGCGGC | 0.0547
CCGAAATA | 0.401
GACTCGGC | 0.327
GCTCAGAC | -0.19
CTATCCAC | -0.0315
CCTGGGTC | -0.126
CTTCTGTC | -0.158
ATTTTCCG | 0.424
TCGAAGAA | -0.122
CTGACGCA | -0.298
AGGAAGCC | 0.0867
ACTTCCGA | 0.479
ACGAGTAG | -0.11
CTCGGGTA | 0.478
CCCCCGAA | 0.297
CCTTAGTC | -0.155

Sequence | PBM E-score
AGGATAAG | -0.0142
GCACGGGA | 0.305
GCACCATA | -0.021
AAATCCCG | 0.339
ACTTCGCC | -0.0357
ACTCTCGG | 0.416
TAAGAGAA | -0.344
ATACGGGA | 0.237
ACGAACAG | -0.15
AGTATCTC | -0.0258
CTGCCGAC | 0.331
CGGCCTGA | 0.0862
GTTACCGA | 0.366
AACTTCGC | -0.041
GCTCCGGA | 0.346
AGCTCGTG | 0.0631
GCTCGTGA | -0.108
ATCCCGAC | 0.387
GAAGTTGA | -0.085
CCTCGGAA | 0.484
AGCCGATG | 0.321
CCTCCGCG | 0.159
GAATCGGA | 0.38
CAGAGATA | -0.182
ATGTTCGG | 0.392

Sequence | PBM E-score
AGCTTCCC | -0.00142
AGAGATTC | -0.00647
CGGAACAC | 0.367
CAAATCTA | -0.211
GCCGACTA | 0.166
ATCGGGAA | 0.412
AATCGGAA | 0.425
ATTTCGGA | 0.454
CAATGCCA | -0.241
AATATCTA | -0.0944
GCGGAAAA | 0.332
GTCGGACA | 0.22
TCGGGAGA | 0.391
CCCTGCTA | -0.236
CTTCGAAC | -0.00115
CGGACCCG | 0.346
CCGAAAAC | 0.41
ACGGCTAG | 0.12
ACCGAACA | 0.313
ACGGGAGA | 0.12
AAGGGTTC | -0.14
CCGAGTCC | 0.403
GGGTCACA | -0.0305
AGCCGATA | 0.344
CCCGGGAA | 0.355

Sequence | PBM E-score
AGCCGAGA | 0.436
AAAACTTT | 0.0161
AGCGGAAA | 0.333
CCCGCCGA | 0.367
ACATCCGC | 0.382
GATCCCAA | -0.0342
GGTCGGAC | 0.144
TCCGCCGA | 0.403
AATCTACA | -0.0631
AAGCCAAA | -0.0671
CCGGGCCA | 0.18
TCGAGAAA | -0.141
ACGAGCAC | -0.133
AAAGCAAG | 0.149
CATCCGAC | 0.455
ACCCTCGA | -0.165
CACGGATC | 0.35
CCGAATTC | 0.398
CCCCGAAC | 0.338
CCCATTAC | -0.104
CGGATCTC | 0.3
ACTTTCGA | -0.0194
CCGAACAA | 0.425
CGGGCTGA | 0.0911
AGGTACCG | 0.254

Sequence | PBM E-score
AGAGCCTG | -0.237
AGACCCGA | 0.419
AGTGCCGA | 0.423
GCGTCTGA | -0.15
ATCGGTAA | 0.336
ACTCAGTG | -0.208
AAGCCGAC | 0.26
GATTGCTA | -0.122
AGCTTCGC | -0.276
ACGGATTA | 0.145
ACCCGAGT | 0.423
GGCCCACC | 0.0688
GCCGAGCA | 0.357
CTCGGCAA | 0.458
GACGAAAA | 0.0557
ATTCCGGC | 0.354
CGGGTATA | 0.418
CCGGAAGA | 0.389
ATCGGGGA | 0.243
GCTTTCAA | -0.0547
GGGGTAAC | -0.122
AAGAAACG | -0.084
AACCGATG | 0.222
AACGGAAT | 0.315
ACGGGGGG | -0.228
